Outcome and AC50 data for 40 molecules are collected here from PubChem BioAssay (EPA / NIEHS).

Each structure is given as a SMILES string. Activity calls are given as the source filed them. How the source made its calls: active means hit-call score of the fitted dose curve at least 0.9, where 1 is the maximum; inactive means score below 0.9.

This experiment deals with Paired box protein Pax-6 (Homo sapiens) (UniProt P26367). Kind of experiment: ATG_Pax6_CIS: Attagene CIS-FACTORIAL HepG2 Assay for human Paired Box 6 (PAX6) (AID 2282956). The following applies: HepG2 CIS-FACTORIAL PAX6 reporter transcription, RNA readout; actives raise or lower the signal. The method, then: ATG_CIS is a cell-based, multiplexed-readout assay that uses HepG2, a human liver cell line, with measurements taken at 24 hours after chemical dosing in a 24-well plate.ATG_Pax6_CIS is one of 52 assay component(s) measured or calculated from the ATG_CIS assay. It is designed to make measurements of mRNA induction, a form of inducible reporter, as detected with fluorescence intensity signals by Reverse transcription polymerase chain reaction (RT-PCR) and Capillary electrophoresis technology.Data from the assay component ATG_Pax6_CIS was analyzed into 1 assay endpoint. This assay endpoint, ATG_Pax6_CIS, was analyzed with bidirectional fitting relative to DMSO as the negative control and baseline of activity. Using a type of inducible reporter, measures of mRNA for gain or loss-of-signal activity can be used to understand the reporter gene at the transcription factor-level as they relate to the gene PAX6. Furthermore, this assay endpoint can be referred to as a primary readout, because this assay has produced multiple assay endpoints where this one serves a reporter gene function. To generalize the intended target to other relatable targets, this assay endpoint is annotated to the dna binding intended target family, where the subfamily is paired box protein.
Sequence of Paired box protein Pax-6 (Homo sapiens) (P26367 whole entry, looked up): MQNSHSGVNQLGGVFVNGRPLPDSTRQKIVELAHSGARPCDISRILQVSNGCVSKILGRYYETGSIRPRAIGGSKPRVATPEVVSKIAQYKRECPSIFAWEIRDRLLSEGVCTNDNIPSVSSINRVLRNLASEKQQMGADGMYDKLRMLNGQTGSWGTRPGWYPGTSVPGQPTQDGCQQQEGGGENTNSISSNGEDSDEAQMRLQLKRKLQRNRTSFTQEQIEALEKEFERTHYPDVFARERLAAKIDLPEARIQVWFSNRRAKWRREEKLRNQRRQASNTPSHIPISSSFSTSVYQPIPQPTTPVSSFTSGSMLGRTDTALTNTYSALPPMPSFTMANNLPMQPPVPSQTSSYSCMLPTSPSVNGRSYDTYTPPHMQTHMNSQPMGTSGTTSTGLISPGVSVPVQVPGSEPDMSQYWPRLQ
Human liver HepG2 cells are transiently transfected with multiple reporter transcription units (MRTUs) in 6-well plates using FuGene 6 reagent (Roche; 3 ml FuGene/1 mg DNA). The MRTU constructs are regulated by a cis-regulating element (promoter). […] A major difference between the CIS and TRANS system is that in CIS activities of endogenous TFs are measured, whereas the TRANS assay evaluates changes in activities of exogenous, chimeric NR-Gal4 proteins. […] At the end of 24 hour incubation, total RNA was isolated using TriZol reagent (Invitrogen). The isolated RNA is then reverse-transcribed using oligo(dT) primer and Mo-MLV reverse transcriptase (Invitrogen) with DNAse I (Ambion) treatment for 30 min. The one-tenth of the produced cDNA was amplified by PCR using Taq DNA polymerase (Invitrogen) and two reporter sequence-specific primers. The PCR products were fluorescently labeled by primer extension with 6-arboxyfluorescein (6-FAM) 5'-labeled reporter sequence-specific primer (2 min at 95 C, 20 s at 68 C and 10 min at 72 C) and these products were digested with 5U of HpaI (New England Biolabs) for 2h at 37 C. The fragments were purified using Qiaquick PCR columns (Qiagen), analyzed on an ABI 3130xL genetic analyzer (Applied Biosystems) with peak positions identified by using a set of X-rhodamine (ROX)-labeled MapMarker1000 molecular weight standards (BioVentures). The raw capillary electrophoresis data was processed using Attagraph software (Attagene).
In the case of `FC(F)(F)COCC(F)(F)F`, the molecule was called inactive.

With `CCC1(c2ccccc2)C(=O)NCNC1=O`, the outcome was inactive.

As for `C=C(C)[C@H]1CC=C(C)C(=O)C1`, the molecule was called inactive.

For `CN(C)c1cccc(O)c1`, the molecule was classed as inactive.

For `CCNCCO`, the molecule was classed as inactive.

As for `CCCC(=O)C(CC)Sc1ccoc1C` (stereo not given), the result was inactive.

Regarding `C=C(C)C(=O)OCCOCCOCCOCCOC(=O)C(=C)C`, the molecule was classed as inactive.

Regarding `CC[N+](C)(CC)CC`, the molecule was classed as inactive.

Take `OC[C@H]1O[C@@H](Oc2ccc(O)cc2)[C@H](O)[C@@H](O)[C@@H]1O`: the molecule was called inactive.

For `NC(=S)NNC(N)=S`, the result was inactive.

Usually AC50 stands for the concentration at which the activity in the assay is half-maximal. As for `CCCCCc1ccco1`, the AC50 was 111 µM (active).

As for `Cc1ccc(-c2ccccc2)cc1`, the outcome was inactive.

Take `CN(C)CCOc1ccc(/C(=C(/CCCl)c2ccccc2)c2ccccc2)cc1`: the outcome was inactive.

Regarding `CC(=O)C1(C)CC2=C(CCCC2(C)C)CC1C` (stereo not given), the molecule was classed as inactive.

As for `CC(=O)O[C@@H]1C[C@@H]2CC[C@@]1(C)C2(C)C`, the molecule was classed as inactive.

On to `CCc1ccc(O)c(OC)c1`, for which the outcome was inactive.

Turning to `CCc1ccc(O)cc1`, the molecule was called inactive.

As to `O=c1[nH]c(=O)c2cn[nH]c2[nH]1`, the molecule was classed as inactive.

Regarding `O=C1OC(=O)c2c(Cl)c(Cl)c(Cl)c(Cl)c21`, the call was inactive.

As to `CCO/C=C1\N=C(c2ccccc2)OC1=O`, the molecule was called inactive.

Regarding `C=CC(=C)CCCC(C)(C)OC(C)=O`, the result was inactive.

On to `O=P(O)(O)O`, for which the molecule was classed as inactive.

As to `COc1ccccc1[N+](=O)[O-]`, the outcome was inactive.

Regarding `CCCCCCOCCOCCO`, the call was inactive.

For the molecule `CC(=O)O[C@H]1C[C@@H]2CC[C@@]1(C)C2(C)C`, the molecule was classed as inactive.

With `CCCSc1ccc2nc(NC(=O)OC)[nH]c2c1`, the outcome was inactive.

On to `C=C(C)CNCC`, for which the call was inactive.

As to `CCCC(=O)c1ccccc1`, the outcome was inactive.

Turning to `CCOC(=O)CCc1ccccc1`, the result was inactive.

For `COC(C)(C)CC(C)=O`, the molecule was classed as inactive.

Take `O=C(O)c1cc(C(=O)O)cc([N+](=O)[O-])c1`: the outcome was inactive.

Consider `Clc1ccc(C(c2ccccc2Cl)C(Cl)Cl)cc1` (stereo not given), for which the molecule was classed as inactive.

`CC1=CC[C@@]23C[C@@H]1C(C)(C)[C@@H]2CC[C@H]3C`: the molecule was called inactive.

In the case of `C[C@H]1C[C@@H](O)CC(C)(C)C1`, the molecule was classed as inactive.

Turning to `CC(=O)C(C)O` (stereo not given), the molecule was called inactive.

For `CC1=C(Br)C(=O)C(Br)=C/C1=C(/c1ccccc1S(=O)(=O)O)c1cc(Br)c(O)c(Br)c1C`, the molecule was classed as inactive.

For `CCOC(=O)CN`, the call was inactive.

Regarding `CCCCC(CC)COC(C)=O` (stereo not given), the outcome was inactive.

As for `CCCCCCCCCCCCN1CCCCCC1=O`, the result was inactive.

As to `C=C[Si]1(C)O[Si](C)(C=C)O[Si](C)(C=C)O[Si](C)(C=C)O1` (stereo not given), the molecule was classed as inactive.
